Test results published in PubChem BioAssay (NCI).
The panel holds about 79,000 compounds, 15% with a hit somewhere; the sample as a whole holds those more often. Values without a mark were called inactive. The source made the active and inactive calls. Cut-off read from the data, not from the text of the source: active = growth inhibition above about 70%; inactive = the rest.

Experiments:
[1] = NCI Yeast Anticancer Drug Screen. Data for the rad50 strain (AID 155);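 note: 0% = growth of vehicle-only cultures of the same strain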; conditions: S. cerevisiae rad50 strain growth inhibition, active compounds read high; at 50.0 µM unless noted
In short: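 Growth of the mutant yeast was measured after compound exposure and referenced to vehicle-treated cultures.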

[2] = NCI Yeast Anticancer Drug Screen. Data for the mec2-1 strain (AID 157); conditions: S. cerevisiae mec2-1 strain, active compounds read high; at 50.0 µM unless noted
In short: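 Each compound was tested on mec2-1 yeast, a strain altered in DNA damage repair or cell cycle control. Growth inhibition is reported relative to vehicle.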

[3] = NCI Yeast Anticancer Drug Screen. Data for the sgs1 mgt1 strain (AID 161);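 note: 0% = growth of cultures given vehicle only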; conditions: S. cerevisiae sgs1 mgt1 strain, active compounds read high; at 50.0 µM unless noted
In short: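 Read-out: growth inhibition vs vehicle controls. Cells: mutant yeast strain deficient in DNA damage repair.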

[4] = NCI Yeast Anticancer Drug Screen. Data for the cln2 rad14 strain (AID 165);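 note: 0% = growth equal to vehicle treated cultures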; conditions: S. cerevisiae cln2 rad14 strain, active compounds read high; at 50.0 µM unless noted
In short: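 Test compounds were added to cln2 rad14 yeast cultures; inhibition of growth was then determined by comparison with vehicle treatment.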

[5] = NCI Yeast Anticancer Drug Screen. Data for the bub3 strain (AID 167); conditions: S. cerevisiae bub3 mutant strain, active compounds read high; at 50.0 µM unless noted
In short: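 Whole-cell yeast assay. The mutant strain was incubated with compounds, and growth inhibition was determined by comparison with vehicle-treated cells.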

[6] = NCI Yeast Anticancer Drug Screen. Data for the mlh1 rad18 strain (AID 175); conditions: S. cerevisiae mlh1 rad18 strain growth inhibition, active compounds read high; at 50.0 µM unless noted
In short: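 Inhibition values reflect reduced growth of mutant yeast versus vehicle-treated controls following compound exposure; the mutations affect DNA damage repair.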

OC1(c2nccc3ccccc23)CCN(CCc2ccccc2)CC1
growth inhibition [1]: 46.5%
growth inhibition [2]: 33.4%
growth inhibition [3]: 55.8%
growth inhibition [4]: 40.5%
growth inhibition [5]: 17.9%
growth inhibition [6]: 34.8%

COc1ccc(Cl)c2c(=O)c3ccccc3[nH]c12
growth inhibition [1]: -3.45%
growth inhibition [2]: 7.65%
growth inhibition [3]: 2.5%
growth inhibition [4]: -35.1%
growth inhibition [5]: -12.3%
growth inhibition [6]: 12.8%

Cc1[nH]nc2c1C(=O)C=C(N(CCO)c1ccccc1)C2=O
growth inhibition [1]: -24.6%
growth inhibition [2]: 5.35%
growth inhibition [3]: 2.25%
growth inhibition [4]: 11.2%
growth inhibition [5]: -11.9%
growth inhibition [6]: -6.55%

CC(=O)[C@@]1(O)CC[C@H]2[C@@H]3CC[C@@H]4C[C@H](O)CC[C@]4(C)[C@H]3[C@H](O)C[C@@]21C
growth inhibition [1]: -9.8%
growth inhibition [2]: -3.7%
growth inhibition [3]: 8%
growth inhibition [4]: -34.1%
growth inhibition [5]: 11.3%
growth inhibition [6]: -7.85%

O=C1CN(Cc2cccc(Cl)c2)CC(=O)N2Cc3ccccc3CN12
growth inhibition [1]: 34.4%
growth inhibition [2]: -1%
growth inhibition [3]: 14.2%
growth inhibition [4]: -10.8%
growth inhibition [5]: 8.9%
growth inhibition [6]: -11.5%

O=C1c2c(Br)sc(Br)c2C(NC(=O)C(F)(F)F)C1O (centres undefined)
growth inhibition [1]: 10.3%
growth inhibition [2]: 18.3%
growth inhibition [3]: -12.3%
growth inhibition [4]: -11%
growth inhibition [5]: 3.95%
growth inhibition [6]: -27.4%

CN(C)c1ccc(/C=C2\C(=O)/C(=C\c3ccc(N(C)C)cc3)c3ccccc32)cc1
growth inhibition [1]: 2.95%
growth inhibition [2]: -4.25%
growth inhibition [3]: -13.8%
growth inhibition [4]: -12.5%
growth inhibition [5]: 1.05%
growth inhibition [6]: 2.95%

COc1cc(C2c3cc4c(c(OC)c3CC3COC(=O)[C@@H]32)OCO4)cc(OC)c1O (some centres undefined)
growth inhibition [1]: 85.9% (active)
growth inhibition [2]: 86.2% (active)
growth inhibition [3]: 80.5% (active)
growth inhibition [4]: 76.3% (active)
growth inhibition [5]: 82.8% (active)
growth inhibition [6]: 87.7% (active)

O=C(O)c1nc2ccccc2nc1C(=O)O
growth inhibition [1]: -27.9%
growth inhibition [2]: -7.65%
growth inhibition [3]: -13.4%
growth inhibition [4]: -17.6%
growth inhibition [5]: -7.95%
growth inhibition [6]: -3.85%

O=C(O)C1C2CC=CCC21 (centres undefined)
growth inhibition [1]: 13.4%
growth inhibition [2]: 4.5%
growth inhibition [3]: 11.8%
growth inhibition [4]: 8.85%
growth inhibition [5]: 12.2%
growth inhibition [6]: 16.6%

CCOC(=O)c1c(-c2ccc([N+](=O)[O-])cc2)cn(-c2ccc(OC)cc2)c1C
growth inhibition [1]: 13.2%
growth inhibition [2]: 7.1%
growth inhibition [3]: 12.4%
growth inhibition [4]: 4.35%
growth inhibition [5]: -0.65%
growth inhibition [6]: 1%

O=[N+]([O-])c1ccc(S(=O)(=O)O)cc1
growth inhibition [1]: 43.6%
growth inhibition [2]: 25.1%
growth inhibition [3]: 37.5%
growth inhibition [4]: -22.7%
growth inhibition [5]: 9.65%
growth inhibition [6]: 43.1%

COc1ccc(N2C(=O)c3c(c4[nH]c5ccc(OC)cc5c4c4ccc(C(C)(C)C)cc34)C2=O)cc1
growth inhibition [1]: -8.85%
growth inhibition [2]: -7.95%
growth inhibition [3]: 4.4%
growth inhibition [4]: 7.2%
growth inhibition [5]: -2.95%
growth inhibition [6]: 26.6%

Clc1ccc2[nH]c3c(c2c1)CCCC3
growth inhibition [1]: 10.7%
growth inhibition [2]: 0.45%
growth inhibition [3]: 28.4%
growth inhibition [4]: 1.6%
growth inhibition [5]: 2.55%
growth inhibition [6]: 28.8%

CCC(/C=C/c1ccc(C)cc1)=N\NC(=O)c1ccccc1
growth inhibition [1]: -0.25%
growth inhibition [2]: -2.3%
growth inhibition [3]: -1.1%
growth inhibition [4]: 19.2%
growth inhibition [5]: 3.35%
growth inhibition [6]: 3.05%

c1ccc(N=NC2(c3ccccc3)CC(c3ccccc3)=NN(c3ccccc3)C2NNc2ccccc2)cc1 (centres undefined)
growth inhibition [1]: 53%
growth inhibition [2]: 7.8%
growth inhibition [3]: 23.8%
growth inhibition [4]: 17.7%
growth inhibition [5]: 6.75%
growth inhibition [6]: 31.7%

CCN1CCN(c2nc3ccccc3c3c2CCOc2ccccc2-3)CC1
growth inhibition [1]: -12.4%
growth inhibition [2]: -16.9%
growth inhibition [3]: -15.8%
growth inhibition [4]: 19.1%
growth inhibition [5]: 0.25%
growth inhibition [6]: 6%

CCOc1ccc(C(C)c2cc3c(cc2OCC(=O)O)OCO3)cc1 (centres undefined)
growth inhibition [1]: 0.65%
growth inhibition [2]: -6.4%
growth inhibition [3]: -8.45%
growth inhibition [4]: 25.1%
growth inhibition [5]: -6.9%
growth inhibition [6]: -11.6%

CN(C)/C(N)=N\c1nc(O)cc(=O)[nH]1
growth inhibition [1]: 6.7%
growth inhibition [2]: -19.6%
growth inhibition [3]: -0.05%
growth inhibition [4]: -0.6%
growth inhibition [5]: 10.7%
growth inhibition [6]: 10.1%

CCOC(=O)c1cc(C(O)C(O)C(O)CO)oc1C (centres undefined)
growth inhibition [1]: 14.6%
growth inhibition [2]: 2.1%
growth inhibition [3]: -6.45%
growth inhibition [4]: -13.1%
growth inhibition [5]: 21.9%
growth inhibition [6]: 18.1%

c1ccc(C2(c3ccc(C4(c5ccccc5)Oc5ccccc5S4)[nH]3)Oc3ccccc3S2)cc1 (centres undefined)
growth inhibition [1]: 20.4%
growth inhibition [2]: -12.2%
growth inhibition [3]: -4.4%
growth inhibition [4]: 11.6%
growth inhibition [5]: -16.7%
growth inhibition [6]: 20.2%

O=C1C=C(c2ccccc2)C(c2ccccc2)C(c2ccccc2)C1 (centres undefined)
growth inhibition [1]: 1.4%
growth inhibition [2]: 21%
growth inhibition [3]: 16.4%
growth inhibition [4]: -5.35%
growth inhibition [5]: 3.85%
growth inhibition [6]: -3.1%

CCCCCC[N+]1([O-])CC[N+]([O-])(CCCCCC)CC1 (centres undefined)
growth inhibition [1]: -6.6%
growth inhibition [2]: -7.9%
growth inhibition [3]: -1.55%
growth inhibition [4]: -43.4%
growth inhibition [5]: 0.35%
growth inhibition [6]: 7.35%

CCN(CC)/N=C/c1cc([N+](=O)[O-])ccc1O
growth inhibition [1]: 24.9%
growth inhibition [2]: 5.4%
growth inhibition [3]: -6.85%
growth inhibition [4]: -50.9%
growth inhibition [5]: 2.9%
growth inhibition [6]: 15.7%

COc1ccc2c(c1)[n+](=O)c(C(=O)C/C(=N/NC(=O)c1ccccc1O)C(=O)Nc1ccc(Cl)c(C(F)(F)F)c1)c(C)n2[O-]
growth inhibition [1]: 25.1%
growth inhibition [2]: 9.4%
growth inhibition [3]: 14.5%
growth inhibition [4]: 8.75%
growth inhibition [5]: 34.2%
growth inhibition [6]: 1.35%

CC(=O)OCC(OC(C)=O)C(OC(C)=O)C(/C=N/N(C(C)=O)S(=O)(=O)c1ccc(/C=C2\NC(=O)NC2=O)cc1)OC(C)=O (centres undefined)
growth inhibition [1]: -42.5%
growth inhibition [2]: -23.6%
growth inhibition [3]: -34.6%
growth inhibition [4]: -2.45%
growth inhibition [5]: -18.9%
growth inhibition [6]: -25.6%

N#C/C(=C/NC(N)=S)C(N)=O
growth inhibition [1]: -25.6%
growth inhibition [2]: 10.3%
growth inhibition [3]: -16.4%
growth inhibition [4]: 14.6%
growth inhibition [5]: -27.1%
growth inhibition [6]: 20.7%

CC1=CC(=O)[C@@H](O)[C@@]2(C)C1C[C@H]1OC(=O)[C@H](C/C=C(/C)C(C)C)[C@H]3C(C)C(O)C4(O)OC[C@@]31C42 (some centres undefined)
growth inhibition [1]: 76.8% (active)
growth inhibition [2]: 77.9% (active)
growth inhibition [3]: 72% (active)
growth inhibition [4]: 81.7% (active)
growth inhibition [5]: 80% (active)
growth inhibition [6]: 76.5% (active)

CC(C)N1C(=O)NC2C1NC(=O)N2C(C)C (centres undefined) (tested in a mixture with another compound)
growth inhibition [1]: -14.8%
growth inhibition [2]: -5.2%
growth inhibition [3]: -1.15%
growth inhibition [4]: 22.4%
growth inhibition [5]: -12.8%
growth inhibition [6]: -3.05%

CSc1nnc(CCC(=O)Nc2cc(Cl)ccc2Cl)o1
growth inhibition [1]: 40.7%
growth inhibition [2]: 44.8%
growth inhibition [3]: 28.9%
growth inhibition [4]: 15.7%
growth inhibition [5]: 54.5%
growth inhibition [6]: 9.05%

N#Cc1c(-c2ccccc2Cl)c(-c2ccccc2Cl)nn(CCO)c1=O
growth inhibition [1]: 16.9%
growth inhibition [2]: 7.2%
growth inhibition [3]: 13.4%
growth inhibition [4]: 9.35%
growth inhibition [5]: 10.2%
growth inhibition [6]: 27.5%

CCOC(=O)C(Cc1ccccc1)NC(=O)c1ccc(N=NN(C)C)cc1 (centres undefined)
growth inhibition [1]: -19.8%
growth inhibition [2]: -31.7%
growth inhibition [3]: -37.2%
growth inhibition [4]: -8.15%
growth inhibition [5]: 6.65%
growth inhibition [6]: -29.6%

Cc1cc(N(CCC#N)CCC#N)ccc1/C=C1/CN(N2C(=O)/C(=C/c3ccc(N(CCC#N)CCC#N)cc3C)N=C2c2ccccc2)C(c2ccccc2)=N1
growth inhibition [1]: -2.7%
growth inhibition [2]: -25.4%
growth inhibition [3]: -22.6%
growth inhibition [4]: 5.6%
growth inhibition [5]: -28.8%
growth inhibition [6]: -11.1%

COc1cc2c(cc1OC)NC(=O)NC(Cc1ccc3c(c1)OCO3)CC2 (centres undefined)
growth inhibition [1]: 20.6%
growth inhibition [2]: 10.8%
growth inhibition [3]: 13.8%
growth inhibition [4]: -47%
growth inhibition [5]: 22.3%
growth inhibition [6]: 27.3%

CC(=O)c1ccc(Cl)cc1Cl
growth inhibition [1]: -12.4%
growth inhibition [2]: -11.8%
growth inhibition [3]: -3.7%
growth inhibition [4]: -6.65%
growth inhibition [5]: -13.3%
growth inhibition [6]: -38.5%

CCC(C)C/C(C)=N/Nc1ccc([N+](=O)[O-])cc1[N+](=O)[O-] (centres undefined)
growth inhibition [1]: -0.4%
growth inhibition [2]: 7.85%
growth inhibition [3]: 0.65%
growth inhibition [4]: -16.4%
growth inhibition [5]: 12.7%
growth inhibition [6]: -6.25%

N#CC1CCC[N-]C1.N#CC1CCC[N-]C1.[Cl][Pt+2][Cl] (centres undefined)
growth inhibition [1]: 50.6%
growth inhibition [2]: 4.75%
growth inhibition [3]: 32.4%
growth inhibition [4]: 21.1%
growth inhibition [5]: 4.3%
growth inhibition [6]: 42.4%

O=c1ccc(-c2ccc(-n3ccnc3)cc2)nn1CCO
growth inhibition [1]: -39.4%
growth inhibition [2]: -49.5%
growth inhibition [3]: -24.7%
growth inhibition [4]: -2.7%
growth inhibition [5]: -38%
growth inhibition [6]: -10.8%

C=C(C)[C@H]1C=C[C@@H](OC(=O)c2cccnc2)[C@@]23CO[C@@](C)([C@H](OC(=O)c4cccnc4)[C@@]4(OC(C)=O)C[C@H](C)[C@H](OCCC)[C@@H]4[C@H]2OC(C)=O)[C@H]13
growth inhibition [1]: -11.2%
growth inhibition [2]: -6.1%
growth inhibition [3]: 27.4%
growth inhibition [4]: 35.4%
growth inhibition [5]: 22.6%
growth inhibition [6]: 79.8% (active)
